Results reported in PubChem BioAssay (NCI).
This is part of a sample that, as a whole, favours compounds with a hit. Of some 79,000 tested, about 15% had one in any assay. Unmarked numbers belong to inactive results. Calls of active or inactive are those of the source. No stated cut-off is given here; in the data, active means growth inhibition above about 70%; inactive means the rest.

Experiment: NCI Yeast Anticancer Drug Screen. Data for the cln2 rad14 strain (AID 165);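 further: 0% = growth equal to vehicle treated cultures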
Conditions: S. cerevisiae cln2 rad14 strain, at 50.0 µM, hits give high values
Procedure, shortened: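 cln2 rad14 yeast strain; compound exposure; growth inhibition read vs vehicle controls.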

Row | SMILES | growth inhibition
1 | COC(=O)c1ccc(NN)cc1 | 46.1%
2 | O=[N+]([O-])c1ccc(-c2nc3c(o2)CCC3)cc1 | 25.1%
3 | Cc1ccc(S(=O)(=O)N/N=C(\C=C\c2ccccc2)c2ccccc2)cc1 | 44.4%
4 | [N-]=[N+]=NC1=CC(=O)c2cccc3cccc1c23 | 80.1% (active)
5 | CCOc1ccc2nc3cc(Cl)ccc3[n+](C)c2c1 | 72.7% (active)
6 | Cc1ccc(C(c2ccc(N(C)C)cc2)c2ccc(N(C)C)cc2)cc1 | 69%
7 | O=[N+]([O-])c1ccc2c(c1)[n+]([O-])c1[nH]c3ccccc3c1[n+]2[O-] (tested in a mixture with another compound) | 89.8% (active)
8 | C/C(=N\NC(=S)N1CCCCCC1)c1cccc2cccnc12 | 94.4% (active)
9 | CC(C)c1cc(O)c(C(C)(C)C)cc1Cl | 72.5% (active)
10 | CN(C)c1ccc(/C=C(/NC(=O)c2ccccc2)c2nc3ccc(Cl)cc3[nH]2)cc1 | 60.5%
11 | CC(C)(C)c1ccc2c(c1)C(O)(c1ccccc1)C1OC1(C(C)(C)C)C2=O (stereo not given) | 91.7% (active)
12 | CCCCCCCCCCCCOP(=O)(N1CC1(C)C)N1CC1(C)C (stereo not given) | 34.2%
13 | Cc1ccc(C(=O)CC(N)C(=O)O)cc1 (stereo not given) | 89% (active)
14 | COC(=O)CCC(=O)NCCc1ccc2c([nH]c3ccccc32)c1C | 93% (active)
15 | Nc1ccc(C(=O)N/C(=C\C=C\c2ccco2)c2nc3c4c(ccc3[nH]2)C(=O)c2ccccc2C4=O)cc1 | 44.7%
16 | Oc1ccc(CCCCCc2ccc(O)cc2)cc1 | 99.2% (active)
17 | O=C(O)C1C(C(=O)O)C2C(=O)C=CC1N2Cc1ccccc1 (stereo not given) | 46.3%
18 | CC1(C)CC(=O)C(c2ccccc2[N+](=O)[O-])=C(O)C1 | 90.3% (active)
19 | ON(Cc1ccccc1)C(=S)c1ccccc1 | 89.3% (active)
20 | CCCCC(O)(c1ccc2nc(NC(=O)OC)[nH]c2c1)c1cccs1 (stereo not given) | 36%

Row | SMILES | growth inhibition
21 | O=C(O)CC/C(=N\Nc1ccccc1)C(=O)O | 97% (active)
22 | CC(C)(c1ccc(OC#N)cc1)c1ccc(OC#N)cc1 | 61.4%
23 | C=CC(C)(CCC=C(C)C)OC(=O)Nc1ccccc1 (stereo not given) | -7.95%
24 | Cc1ccc(Cc2nc(=S)[nH][nH]2)cc1 | -9.2%
25 | Cc1c(Cl)c(S(N)(=O)=O)cc2c1NC=NS2(=O)=O | 22.4%
26 | O=C(c1cccnc1)N(C1CCCCC1)C1CCCCC1 | 11.8%
27 | COc1cc(NCC(C)(O)CN2CCC(C)CC2C)c2ncccc2c1 (stereo not given) | 79.4% (active)
28 | O=C1C=CC(=Nc2cccc3c2-c2ccccc2C3)O1 | 99.4% (active)
29 | CC(O)c1c2c(cc3c1CC1(C3)Cc3cc4c(c(C(C)O)c3C1)CCC4)CCC2 (stereo not given) | 86.7% (active)
30 | CCCCCCCCCCCCCCCC[N+](C)(C)CCl | 89% (active)
31 | CCCCC(CC)CNc1ncnc2c1cnn2C (stereo not given) | 20.9%
32 | O=C1NN(C2=NNC3(C(=O)N2)c2ccccc2-c2ccccc23)C(c2ccccc2)=N/C1=C/c1ccc(Cl)cc1 | -3.25%
33 | CCCCc1ccc2nccc(N/N=C/c3ccc(OC)c4ccccc34)c2c1 | 62.4%
34 | CC(C)(C[NH-])C[NH-].[Cl][Pt+2]([Cl])([Cl])[Cl] | 87.4% (active)
35 | O=C(O)C1(Cc2ccc3c(c2)CCC3)Cc2ccccc2C1 | 89% (active)
36 | CCN(CC)C(C)(C)C(=O)/C=C/c1ccc(Cl)cc1 | -5%
37 | CCc1ccccc1NC(=O)C(=O)C(C#N)c1c(Cl)cccc1Cl (stereo not given) | -28.7%
38 | COc1c(OC)c(C2(O)C(=O)N(C)c3ccccc32)c(OC)c(OC)c1C1(O)C(=O)N(C)c2ccccc21 (stereo not given) | -0.05%
39 | Nc1ccc2ccccc2c1N=Cc1ccccc1[N+](=O)[O-] | -40.1%
40 | O=[N+]([O-])C1=Cc2cc(Cl)ccc2OC1c1cccc2ccccc12 (stereo not given) | 87.1% (active)
